Assay results taken from PubChem BioAssay (NCATS).
“And” between values parts separate entries of the source, which are not always exact repeats. Identical values can stand only once. Results filed as inconclusive are left out. Entries that show only a call come without a potency. The source made the active and inactive calls. Calls follow the shape of the dose curve; as a rule, active = well fitted inhibition curve with a large enough effect; inconclusive = small, poorly fitted or top-dose-only effect; inactive = no such curve, though single readings can be large or run the other way.

What follows are compounds tested against Cytochrome P450 2C9 (Homo sapiens) (UniProt P11712) (assay: qHTS Assay for Inhibitors and Substrates of Cytochrome P450 2C9 (AID 883; also: nearly all actives have a fitted effect of over 60% in size)). Details: recombinant CYP2C9, luciferin-H luminescence, 60 min; series mostly up to 57.1 µM.
Cytochrome P450 2C9 (Homo sapiens), sequence (P11712 whole entry, looked up): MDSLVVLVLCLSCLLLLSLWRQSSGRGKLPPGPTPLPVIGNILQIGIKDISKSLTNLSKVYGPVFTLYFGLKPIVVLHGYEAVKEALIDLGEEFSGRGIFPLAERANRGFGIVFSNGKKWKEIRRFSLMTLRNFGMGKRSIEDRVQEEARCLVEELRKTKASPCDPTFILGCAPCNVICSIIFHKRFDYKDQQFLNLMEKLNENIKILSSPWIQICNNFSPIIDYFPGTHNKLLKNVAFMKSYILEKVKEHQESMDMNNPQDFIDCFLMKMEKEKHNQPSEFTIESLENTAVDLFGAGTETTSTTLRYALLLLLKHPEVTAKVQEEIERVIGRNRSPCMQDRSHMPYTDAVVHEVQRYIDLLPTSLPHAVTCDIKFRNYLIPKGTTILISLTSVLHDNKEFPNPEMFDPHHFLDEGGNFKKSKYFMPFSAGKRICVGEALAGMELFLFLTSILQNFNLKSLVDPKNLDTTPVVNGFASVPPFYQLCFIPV
Outline: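 Inhibition of CYP2C9 is scored as loss of luminescence, with 57uM sulphaphenazole defining 100% inhibition. Substrate Luciferin-H is used at 100uM, equal to its KM; enzyme at 10nM in 25mM KPO4, 60 min at 37C with NADPH regeneration.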
In the case of `COCc1nc2c([nH]1)c(=O)n(C)c(=O)n2CC(C)C`, the Potency is reported as “inactive”. `OC1(c2ccc(Cl)cc2)CCN(Cc2c[nH]c3ccccc23)CC1` was tested, and the Potency was “inactive”. With `Cc1nc(N=Nc2cc(S(=O)(=O)O)c3cc([N+](=O)[O-])cc(S(=O)(=O)O)c3c2)c(COP(=O)(O)O)c(C=O)c1O` the Potency was “inactive”.

Each compound was assayed against Cytochrome P450 3A4 (Homo sapiens) (UniProt P08684) (assay: qHTS Assay for Inhibitors and Substrates of Cytochrome P450 3A4 (AID 884; also: nearly all actives have a fitted effect of over 50% in size; also: potency is read from the fitted curve at half-maximal effect)). Details: recombinant CYP3A4, Luciferin-PPXE luminescence; series mostly up to 57.1 µM.
Cytochrome P450 3A4 (Homo sapiens), sequence (P08684 whole entry, looked up): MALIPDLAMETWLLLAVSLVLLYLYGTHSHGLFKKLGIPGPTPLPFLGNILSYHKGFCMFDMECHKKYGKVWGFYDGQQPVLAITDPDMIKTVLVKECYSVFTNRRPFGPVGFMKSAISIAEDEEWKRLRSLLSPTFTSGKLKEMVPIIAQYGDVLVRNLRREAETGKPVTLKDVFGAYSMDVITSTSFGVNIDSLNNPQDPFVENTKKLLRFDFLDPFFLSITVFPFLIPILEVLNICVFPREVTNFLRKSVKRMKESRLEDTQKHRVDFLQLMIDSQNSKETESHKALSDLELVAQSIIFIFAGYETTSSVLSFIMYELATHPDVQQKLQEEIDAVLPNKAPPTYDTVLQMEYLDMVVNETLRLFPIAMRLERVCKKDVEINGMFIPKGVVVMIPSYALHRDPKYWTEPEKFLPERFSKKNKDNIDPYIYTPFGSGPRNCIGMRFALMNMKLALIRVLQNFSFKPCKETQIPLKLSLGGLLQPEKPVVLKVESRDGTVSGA
Outline: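 Luminescent readout of luciferin produced by CYP3A4 (20 nM) dealkylation of Luciferin-PPXE, 25 uM (its KM). NADPH-driven reaction ran 60 min at RT after 10 min compound preincubation; data scaled to 57 uM ketoconazole as 100% inhibition.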
In the case of `O=C(O)C1=CCNCC1`, the Potency is reported as “inactive”. For `CCCCCCCC/C=C\CCCCCCCC(=O)NCCc1ccc(O)c(O)c1`, the Potency was 3.16 µM (active). For `C=CC[C@H](N)C(=O)O`, the Potency was “inactive”. For `CCN(CC)CCOC(=O)c1cc(Cl)c(N)cc1OC`, the Potency was “inactive”. With `NC(N)=NC(N)=Nc1cccc(Cl)c1` the Potency was “inactive”. `Cc1nc(N=Nc2cc(S(=O)(=O)O)c3cc([N+](=O)[O-])cc(S(=O)(=O)O)c3c2)c(COP(=O)(O)O)c(C=O)c1O` was tested, and the Potency was “inactive”. With `CCCCCCCCCCC/C=C\C(C)(C)/C=C\CCCC(=O)O` the Potency was “inactive”. In the case of `COc1ccc(NC(=O)c2ccc(-c3ccc(-c4noc(C)n4)cc3C)cc2)cc1N1CCN(C)CC1`, the Potency is reported as “inactive”. `NCCCCN` was tested, and the Potency was “inactive”. For `O=C(O)C1=CC(=C(c2ccc(O)c(C(=O)O)c2)c2ccc(O)c(C(=O)O)c2)C=CC1=O`, the Potency was “inactive”. In the case of `Cn1c(=O)[nH]c2ncn(C)c2c1=O`, the Potency is reported as “inactive”. `O=S(=O)(c1cccc2c(Cl)cccc12)N1CCCNCC1` was tested, and the Potency was 5.01 µM (active) and 3.98 µM (active).
